Results filed as inconclusive are left out. The source made the active and inactive calls. Unless noted, calls follow the shape of the full dose curve.
Legend:
[1] = Nuclear factor erythroid 2-related factor 2/antioxidant responsive element (Nrf2/ARE) small molecule agonists: qHTS cell viability counter screen in human keratinocytes (AID 1919968; active = well fitted curve in the direction sought with a large enough effect in the repeat runs; an effect the other way counts as inactive or inconclusive; also: nearly all actives have a fitted effect of over 55% in size)
Outline: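 Fluorescence read-out from CellTiter-Fluor after 1 h at 37 C. Wells held HaCaT-derived ARE-luciferase reporter cells (1,500/well) treated 23 h with DMSO-dissolved compounds. Run in the same wells as the luciferase agonist read.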

[2] = Nuclear factor erythroid 2-related factor 2/antioxidant responsive element (Nrf2/ARE) small molecule agonists: luciferase reporter gene qHTS assay in human keratinocytes (AID 1919969); also: nearly all actives have a fitted effect of over 35% in size
[3] = molecular target: Gonadotropin-releasing hormone receptor (Homo sapiens) (UniProt P30968); assay: Human gonadotropin-releasing hormone receptor (GnRHR) small molecule agonists, calcium flux assay in GnRHR-HEK293 cells (AID 1920063); also: nearly all actives have a fitted effect of over 35% in size
Gonadotropin-releasing hormone receptor (Homo sapiens), sequence (P30968 whole entry, looked up): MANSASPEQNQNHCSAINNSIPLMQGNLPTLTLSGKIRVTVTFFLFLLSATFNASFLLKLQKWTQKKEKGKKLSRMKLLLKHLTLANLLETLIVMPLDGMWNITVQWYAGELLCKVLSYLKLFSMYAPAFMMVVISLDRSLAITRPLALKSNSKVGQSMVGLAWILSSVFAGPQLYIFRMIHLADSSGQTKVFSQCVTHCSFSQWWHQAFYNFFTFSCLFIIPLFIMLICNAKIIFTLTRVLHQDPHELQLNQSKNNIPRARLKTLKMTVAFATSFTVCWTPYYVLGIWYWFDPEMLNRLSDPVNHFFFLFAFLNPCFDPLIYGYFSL
Outline: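 Calcium-dye fluorescence, Ex/Em=480/540, recorded every 1 sec over 3 min after compound addition to GnRHR-HEK293 cells. Cells had been seeded 18 hours earlier and dye-loaded for 1 hour at 37 C. Fifteen concentrations, triplicates.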

[4] = molecular target: KiSS-1 receptor (Homo sapiens) (UniProt Q969F8); assay: Human kisspeptin (KISS1R) small molecule agonists, calcium flux assay in KISS1R-HEK293 cells (AID 1920064; active = well fitted curve in the direction sought with a large enough effect in the repeat runs; an effect the other way counts as inactive or inconclusive)
KiSS-1 receptor (Homo sapiens), sequence (Q969F8 whole entry, looked up): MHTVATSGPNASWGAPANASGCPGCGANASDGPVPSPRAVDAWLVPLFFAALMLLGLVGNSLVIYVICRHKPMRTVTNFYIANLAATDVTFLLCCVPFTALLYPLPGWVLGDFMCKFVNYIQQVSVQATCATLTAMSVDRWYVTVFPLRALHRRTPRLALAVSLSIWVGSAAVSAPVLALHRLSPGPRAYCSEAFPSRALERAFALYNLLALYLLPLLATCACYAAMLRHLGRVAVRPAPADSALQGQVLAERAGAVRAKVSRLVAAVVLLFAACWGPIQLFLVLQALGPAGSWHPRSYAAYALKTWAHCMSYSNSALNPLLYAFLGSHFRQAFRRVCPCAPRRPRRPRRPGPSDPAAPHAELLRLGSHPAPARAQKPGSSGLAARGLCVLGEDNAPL
Outline: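 Calcium flux read-out: kinetic fluorescence at Ex/Em=480/540, 1 s intervals over 3 min, after pin-tool compound addition to dye-loaded KISS1R-HEK293 cells. Fifteen concentrations, triplicates.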

[5] = G protein-coupled receptor (GPCR) small molecule agonists, calcium flux assay: HEK293 wild type cell line counter screen (AID 1920065)
Outline: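 Agonist mode; 18 h seeding at 37 C, 1 h dye load at 37 C; compounds pinned from DMSO, ATP as positive control; kinetic fluorescence 480/540 nm, 3 min, 1 s reads; 15 concentrations, triplicate.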

[6] = p53 small molecule agonists, cell-based qHTS assay with human liver microsomes (AID 1963577)
Outline: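 Fluorescence of the beta-lactamase reporter in p53RE-bla cells, detected with LiveBLAzer substrate (2 h, room temperature, dark), served as the read-out after 16 h compound exposure at 37 C with human liver microsomes and NADPH, each 0.5 mg/mL final.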

[7] = p53 small molecule agonists, cell-based qHTS assay with rat liver microsomes (AID 1963578)
Outline: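 Cells carrying a p53 response element–beta-lactamase reporter were plated and rested 5 h, then dosed with compound in DMSO plus rat liver microsomes and NADPH, each at 0.5 mg/mL final. After 16 h at 37 C, LiveBLAzer substrate was added for 2 h.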

[8] = p53 small molecule agonists, cell-based qHTS assay with human liver microsomes: qHTS cell viability counter screen (AID 1963579); also: nearly all actives have a fitted effect of over 45% in size
Outline: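 Cytotoxicity counter screen: p53RE-bla, 4,000 cells/well; 5 h settle, 37 C/5% CO2; cpd + HLM 0.5 mg/mL + NADPH 0.5 mg/mL (final); 16 h, 37 C; CellTiter-Glo, 30 min RT, luminescence.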

[9] = p53 small molecule agonists, cell-based qHTS assay with rat liver microsomes: qHTS cell viability counter screen (AID 1963580); also: nearly all actives have a fitted effect of over 45% in size
Outline: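 Cytotoxicity counter screen: intracellular ATP measured by CellTiter-Glo luminescence in the same wells as the beta-lactamase reporter read, on HCT-116 p53RE-bla cells exposed 16 h at 37 C to compounds with rat liver microsomes and NADPH, each 0.5 mg/mL final.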

[10] = p53 small molecule agonists, cell-based qHTS assay: qHTS cell viability counter screen (AID 1963581); also: nearly all actives have a fitted effect of over 45% in size
Outline: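 Cytotoxicity read-out: ATP-based luminescence (CellTiter-Glo, 30 min RT) measured in the same wells as the p53 reporter assay, HCT-116 p53RE-bla cells, 16 h compound exposure at 37 C.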

[11] = p53 small molecule agonists, cell-based qHTS assay (AID 1963582; active = well fitted activation curve with a large enough effect in the signal ratio in the repeat runs, not every such curve was filed as active; the % refers to the signal ratio)
Outline: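 Fluorescence intensity read-out of a beta-lactamase reporter under a p53 response element. Cells were exposed to DMSO-dissolved compounds for 16 h at 37 C, then developed with FRET substrate for 2 h at RT.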

[12] = molecular target: 5-hydroxytryptamine receptor 2A (Homo sapiens) (UniProt P28223); assay: 5-hydroxytryptamine receptor 2A (HTR2A) small molecule antagonists, cell-based qHTS assay (AID 1963586); also: nearly all actives have a fitted effect of over 45% in size
5-hydroxytryptamine receptor 2A (Homo sapiens), sequence (P28223 whole entry, looked up): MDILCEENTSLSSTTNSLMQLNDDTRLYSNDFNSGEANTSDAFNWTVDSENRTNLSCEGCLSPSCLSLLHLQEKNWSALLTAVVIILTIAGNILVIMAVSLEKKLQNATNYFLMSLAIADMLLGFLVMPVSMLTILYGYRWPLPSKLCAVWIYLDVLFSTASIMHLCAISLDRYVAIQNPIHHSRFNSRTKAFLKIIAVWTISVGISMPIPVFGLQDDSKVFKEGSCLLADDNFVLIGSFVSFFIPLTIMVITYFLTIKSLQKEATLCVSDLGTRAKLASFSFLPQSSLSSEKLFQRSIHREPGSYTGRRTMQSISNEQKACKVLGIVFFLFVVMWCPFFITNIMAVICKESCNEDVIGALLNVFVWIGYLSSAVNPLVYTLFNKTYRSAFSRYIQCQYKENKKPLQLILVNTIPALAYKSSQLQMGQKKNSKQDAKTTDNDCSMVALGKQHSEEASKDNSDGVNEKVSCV
Outline: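 CHO cells stably expressing human HTR2A were plated for 18 h at 37 C, then loaded with calcium dye for 1 h. Compounds were preincubated 5 min at room temperature before DOI (4 nM solution) was added. Kinetic fluorescence was read for 3 min.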

[13] = molecular target: 5-hydroxytryptamine receptor 2A (Homo sapiens) (UniProt P28223); assay: 5-hydroxytryptamine receptor 2A (HTR2A) small molecule agonists, cell-based qHTS assay (AID 1963587); also: nearly all actives have a fitted effect of over 30% in size
Outline: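 CHO cells stably expressing human HTR2A, plated 18 h, loaded with calcium dye 1 h at 37 C. Agonist mode: compounds added and intracellular calcium fluorescence recorded kinetically for 2 min at 1 sec intervals.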

[14] = molecular target: Muscarinic acetylcholine receptor M1 (Homo sapiens) (UniProt P11229); assay: Cholinergic receptor muscarinic 1 (CHRM1) small molecule antagonists, cell-based qHTS assay (AID 1963588); also: nearly all actives have a fitted effect of over 40% in size
Muscarinic acetylcholine receptor M1 (Homo sapiens), sequence (P11229 whole entry, looked up): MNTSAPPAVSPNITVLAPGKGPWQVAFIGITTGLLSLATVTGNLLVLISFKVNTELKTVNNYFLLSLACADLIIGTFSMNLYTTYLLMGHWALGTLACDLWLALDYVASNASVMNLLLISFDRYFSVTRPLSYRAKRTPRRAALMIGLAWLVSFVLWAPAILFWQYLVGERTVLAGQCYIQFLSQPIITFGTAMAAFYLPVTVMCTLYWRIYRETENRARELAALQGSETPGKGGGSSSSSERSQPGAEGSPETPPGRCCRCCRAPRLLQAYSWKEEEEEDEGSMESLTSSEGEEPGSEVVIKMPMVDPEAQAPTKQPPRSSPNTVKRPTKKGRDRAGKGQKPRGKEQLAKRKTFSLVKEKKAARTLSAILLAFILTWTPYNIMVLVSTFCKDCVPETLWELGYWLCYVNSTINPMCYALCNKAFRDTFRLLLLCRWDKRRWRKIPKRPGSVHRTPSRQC
Outline: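 Compounds were tested at 15 concentrations in three independent runs. Dye-loaded CHRM1-CHO cells were exposed 5 min at room temperature before stimulation by acetylcholine added at 50nM. Intracellular calcium was read kinetically on FDSS for 3 min.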

[15] = molecular target: Muscarinic acetylcholine receptor M1 (Homo sapiens) (UniProt P11229); assay: Cholinergic receptor muscarinic 1 (CHRM1) small molecule agonists, cell-based qHTS assay (AID 1963589); also: nearly all actives have a fitted effect of over 35% in size
Outline: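 Calcium flux read-out: kinetic fluorescence at 1 sec intervals after pin-tool compound addition to dye-loaded CHRM1-CHO cells (human M1). Agonist mode; 15 concentrations tested in triplicate independent runs.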

[16] = cAMP Responsive Elements (CRE) small molecule agonists, cell-based qHTS assay (AID 1963590)
Outline: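 Beta-lactamase reporter readout: LiveBLAzer B/G FRET substrate, 2 h at room temperature, added after 3 h compound treatment of CRE-bla HEK 293T cells at 37 C/5% CO2.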

[17] = cAMP Responsive Elements (CRE) small molecule antagonists, cell-based qHTS assay (AID 1963591; active = well fitted inhibition curve with a large enough effect in the signal ratio in the repeat runs, not every such curve was filed as active; the % refers to the signal ratio)
Outline: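 HEK293T CRE-bla; 18 h preincubation; compound pin-transfer; NKH477 0.25 uM final, 3 h, 37 C; LiveBLAzer FRET substrate 2 h RT.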

[18] = molecular target: Beta-2 adrenergic receptor (Homo sapiens) (UniProt P07550); assay: Adrenergic beta2 receptor (ADRB2) small molecule antagonists, cell-based qHTS assay (AID 1963592); also: series mostly up to about 92 µM; nearly all actives have a fitted effect of over 50% in size
Beta-2 adrenergic receptor (Homo sapiens), sequence (P07550 whole entry, looked up): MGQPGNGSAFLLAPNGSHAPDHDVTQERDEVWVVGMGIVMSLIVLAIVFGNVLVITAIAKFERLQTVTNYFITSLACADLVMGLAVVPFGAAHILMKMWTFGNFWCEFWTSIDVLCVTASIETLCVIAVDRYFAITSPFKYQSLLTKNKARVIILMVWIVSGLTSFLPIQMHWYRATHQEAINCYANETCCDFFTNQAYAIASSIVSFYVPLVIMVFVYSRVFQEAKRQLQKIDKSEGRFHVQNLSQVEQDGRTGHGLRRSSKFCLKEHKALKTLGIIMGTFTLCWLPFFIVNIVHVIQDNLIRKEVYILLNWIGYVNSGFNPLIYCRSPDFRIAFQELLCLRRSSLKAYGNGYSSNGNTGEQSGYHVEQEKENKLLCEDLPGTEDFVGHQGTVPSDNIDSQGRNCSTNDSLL
Outline: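 Assay format: CHO-ADRB2 cells, 18-20hr seeding at 37C/5% CO2, then compound plus 1nM isoproterenol agonist mix for 0.5hr RT. Homogeneous time-resolved fluorescence cAMP detection after 1hr, expressed as 665/615 nm ratio.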

[19] = molecular target: D(2) dopamine receptor (Homo sapiens) (UniProt P14416); assay: Dopamine D2 receptor (DRD2) small molecule agonists, cell-based qHTS assay (AID 1963594); also: nearly all actives have a fitted effect of over 35% in size
D(2) dopamine receptor (Homo sapiens), sequence (P14416 whole entry, looked up): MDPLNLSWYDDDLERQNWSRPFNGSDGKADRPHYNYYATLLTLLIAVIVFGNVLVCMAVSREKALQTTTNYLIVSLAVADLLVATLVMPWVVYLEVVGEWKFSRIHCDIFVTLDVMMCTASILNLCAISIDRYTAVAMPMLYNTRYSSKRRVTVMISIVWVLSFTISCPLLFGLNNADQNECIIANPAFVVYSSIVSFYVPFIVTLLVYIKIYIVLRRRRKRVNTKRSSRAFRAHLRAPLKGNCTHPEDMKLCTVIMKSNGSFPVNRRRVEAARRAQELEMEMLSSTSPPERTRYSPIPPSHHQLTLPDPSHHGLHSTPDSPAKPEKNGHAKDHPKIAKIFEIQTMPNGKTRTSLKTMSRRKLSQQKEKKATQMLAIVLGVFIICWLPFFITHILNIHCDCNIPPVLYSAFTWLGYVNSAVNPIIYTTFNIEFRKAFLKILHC
Outline: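 HEK293 cells stably expressing human DRD2, pre-treated with PDE inhibitor Ro20-1724 (0.1 mM final) and compound 10 min at room temperature, then stimulated with NKH477 (200nM […]) for 30 min. cAMP read by HTRF (665/620 nm).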

[20] = molecular target: D(2) dopamine receptor (Homo sapiens) (UniProt P14416); assay: Dopamine D2 receptor (DRD2) small molecule antagonists, cell-based qHTS assay (AID 1963595; active = well fitted inhibition curve with a large enough effect in the signal ratio in the repeat runs, with a control signal flat; the % refers to the signal ratio)
Outline: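 HEK293 cells stably expressing DRD2 were preincubated with 0.1 mM Ro20-1724, then with compound for 10 min at room temperature. Cells were stimulated with 200 nM NKH477 plus 12 nM quinpirole for 30 min, and cAMP was read by HTRF.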
% is scaled to controls: 0 for no effect and ±100 for the full control effect.

FC(F)(F)c1ccccc1
inactive: Potency [1] | Potency [2] | Potency [3] | Potency [4] | Potency [5] | Potency [6] | Potency [7] | Potency [8] | Potency [9] | Potency [10] | Potency [11] | Potency [12] | Potency [13] | Potency [14] | Potency [15] | Potency [16] | Potency [17] | Potency [18] | Potency [19]

Oc1cc(O)c2c(c1)O[C@H](c1ccc(O)c(O)c1)[C@H](O)C2
inactive: Potency [1] | Potency [2] | Potency [3] | Potency [4] | Potency [5] | Potency [6] | Potency [7] | Potency [8] | Potency [9] | Potency [10] | Potency [11] | Potency [12] | Potency [13] | Potency [14] | Potency [15] | Potency [16] | Potency [17] | Potency [18] | Potency [20]

N#Cc1ccc(C2CCCc3cncn32)cc1 (stereo unspecified)
inactive: Potency [1] | Potency [2] | Potency [3] | Potency [4] | Potency [5] | Potency [6] | Potency [7] | Potency [8] | Potency [9] | Potency [10] | Potency [11] | Potency [12] | Potency [13] | Potency [14] | Potency [15] | Potency [16] | Potency [17] | Potency [18] | Potency [19] | Potency [20]

CCCCCCCCCCCCCCCCBr
inactive: activity change, negative = cytotoxicity [1] 3.53% [at 19 µM] | activity, positive = activation [2] -1.44% [at 19 µM] | activity change [3] 0.0207% [at 11.8 µM, stronger effect = higher value] | activation [4] 1.03% [at 15.8 µM] | activation [5] -0.623% [at 11.8 µM] | activation [6] -0.838% [at 13.5 µM] | activation [7] -1.9% [at 13.6 µM] | activity change, negative = cytotoxicity [8] 0.899% [at 13.5 µM] | activity change, negative = cytotoxicity [9] 0.7% [at 13.5 µM] | activity change, negative = cytotoxicity [10] 4.33% [at 13.5 µM] | activation [11] 4.11% [at 13.5 µM] | activity, negative = inhibition [12] 4.99% [at 12.7 µM] | activation [13] -4.48% [at 15.9 µM] | activity, negative = inhibition [14] -1.85% [at 12.6 µM] | activation [15] -0.125% [at 15.8 µM] | activation [16] -0.367% [at 19 µM] | activity change, negative = inhibition [17] -0.0105% [at 18.9 µM] | activity change, negative = inhibition [18] -0.441% [at 19 µM] | activation [19] -0.697% [at 19 µM] | activity change, negative = inhibition [20] -0.776% [at 18.9 µM]

Nc1ccc([N+](=O)[O-])c(C(F)(F)F)c1
inactive: Potency [1] | Potency [2] | Potency [3] | Potency [4] | Potency [5] | Potency [6] | Potency [7] | Potency [8] | Potency [9] | Potency [10] | Potency [11] | Potency [12] | Potency [13] | Potency [14] | Potency [15] | Potency [16] | Potency [17] | Potency [18] | Potency [19]

CCOc1ccc(N)c([N+](=O)[O-])c1
inactive: Potency [1] | Potency [2] | Potency [3] | Potency [4] | Potency [5] | Potency [6] | Potency [7] | Potency [8] | Potency [9] | Potency [10] | Potency [11] | Potency [12] | Potency [13] | Potency [14] | Potency [15] | Potency [16] | Potency [17] | Potency [18] | Potency [19] | Potency [20]

CCCC[C@H]1CN(CC2CCOCC2)C(=O)OC12CCN(C1(C)CCN(C(=O)c3c(C)ncnc3C)CC1)CC2
inactive: Potency [1] | Potency [2] | Potency [3] | Potency [4] | Potency [5] | Potency [6] | Potency [7] | Potency [8] | Potency [9] | Potency [10] | Potency [11] | Potency [12] | Potency [13] | Potency [14] | Potency [15] | Potency [16] | Potency [17] | Potency [18] | Potency [20]

— PubChem BioAssay (Tox21)
